From PubChem BioAssay (EPA / NIEHS) come the findings set out here.

The term AC50 denotes the concentration at which the activity in the assay is half-maximal.

Records with an inconclusive call do not appear. The source holds several records for some structures; these can differ, active in one and inactive in another. Active and inactive are the calls of the source. The calls were made as follows: active = hit-call score of the fitted dose curve at least 0.9, where 1 is the maximum; inconclusive = response in the unintended direction; inactive = score below 0.9.

Chain of Glucocorticoid receptor (Homo sapiens) (P04150 whole entry, looked up): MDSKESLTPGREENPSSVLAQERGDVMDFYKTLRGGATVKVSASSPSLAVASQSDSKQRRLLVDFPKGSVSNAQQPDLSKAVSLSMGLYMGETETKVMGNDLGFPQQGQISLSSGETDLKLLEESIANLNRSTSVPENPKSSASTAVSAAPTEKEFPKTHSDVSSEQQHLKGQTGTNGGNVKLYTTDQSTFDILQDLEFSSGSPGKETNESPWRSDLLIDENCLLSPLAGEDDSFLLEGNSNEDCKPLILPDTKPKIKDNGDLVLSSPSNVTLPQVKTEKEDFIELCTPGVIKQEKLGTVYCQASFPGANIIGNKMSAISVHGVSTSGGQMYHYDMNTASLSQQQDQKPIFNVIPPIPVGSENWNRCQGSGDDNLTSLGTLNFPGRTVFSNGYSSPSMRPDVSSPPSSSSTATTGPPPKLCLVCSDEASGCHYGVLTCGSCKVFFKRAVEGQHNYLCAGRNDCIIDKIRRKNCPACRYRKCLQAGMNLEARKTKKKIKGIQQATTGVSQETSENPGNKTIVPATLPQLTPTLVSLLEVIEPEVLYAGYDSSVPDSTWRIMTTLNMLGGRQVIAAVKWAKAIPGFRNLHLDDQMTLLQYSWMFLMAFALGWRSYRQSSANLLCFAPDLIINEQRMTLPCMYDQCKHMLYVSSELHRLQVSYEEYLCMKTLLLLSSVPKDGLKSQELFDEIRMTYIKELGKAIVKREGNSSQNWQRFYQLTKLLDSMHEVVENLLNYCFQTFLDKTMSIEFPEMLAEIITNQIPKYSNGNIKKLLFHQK

The target in the assay is Glucocorticoid receptor (Homo sapiens) (UniProt P04150). Nature of the assay: ATG_GR_TRANS: Attagene TRANS-FACTORIAL HepG2 Assay for human Glucocorticoid Receptor (GR) (AID 2282978).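 Also: activators score as hits since higher reporter transcript over DMSO is fitted.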 As to conditions: HepG2 Attagene TRANS GR reporter, mRNA transcription. On the procedure:
ATG_TRANS is a cell-based, multiplexed-readout assay that uses HepG2, a human liver cell line, with measurements taken at 24 hours after chemical dosing in a 24-well plate.ATG_GR_TRANS is one of 30 assay component(s) measured or calculated from the ATG_TRANS assay. It is designed to make measurements of mRNA induction, a form of inducible reporter, as detected with fluorescence intensity signals by Reverse transcription polymerase chain reaction (RT-PCR) and Capillary electrophoresis technology.Data from the assay component ATG_GR_TRANS was analyzed into 1 assay endpoint. This assay endpoint, ATG_GR_TRANS, was analyzed in the positive analysis fitting direction relative to DMSO as the negative control and baseline of activity. Using a type of inducible reporter, measures of mRNA for gain-of-signal activity can be used to understand the reporter gene at the transcription factor-level as they relate to the gene NR3C1. Furthermore, this assay endpoint can be referred to as a primary readout, because this assay has produced multiple assay endpoints where this one serves a reporter gene function. To generalize the intended target to other relatable targets, this assay endpoint is annotated to the nuclear receptor intended target family, where the subfamily is steroidal.
Human liver HepG2 cells are transiently transfected with multiple reporter transcription units (MRTUs) in 6-well plates using FuGene 6 reagent (Roche; 3 ml FuGene/1 mg DNA). The MRTU constructs are regulated by a cis-regulating element (promoter). […] A major difference between the CIS and TRANS system is that in CIS activities of endogenous TFs are measured, whereas the TRANS assay evaluates changes in activities of exogenous, chimeric NR-Gal4 proteins. […] At the end of 24 hour incubation, total RNA was isolated using TriZol reagent (Invitrogen). The isolated RNA is then reverse-transcribed using oligo(dT) primer and Mo-MLV reverse transcriptase (Invitrogen) with DNAse I (Ambion) treatment for 30 min. The one-tenth of the produced cDNA was amplified by PCR using Taq DNA polymerase (Invitrogen) and two reporter sequence-specific primers. The PCR products were fluorescently labeled by primer extension with 6-arboxyfluorescein (6-FAM) 5'-labeled reporter sequence-specific primer (2 min at 95 C, 20 s at 68 C and 10 min at 72 C) and these products were digested with 5U of HpaI (New England Biolabs) for 2h at 37 C. The fragments were purified using Qiaquick PCR columns (Qiagen), analyzed on an ABI 3130xL genetic analyzer (Applied Biosystems) with peak positions identified by using a set of X-rhodamine (ROX)-labeled MapMarker1000 molecular weight standards (BioVentures). The raw capillary electrophoresis data was processed using Attagraph software (Attagene).
With `CC(C)(C)c1ccc(O)c(O)c1`, the molecule was classed as inactive.

With `O=C(O)CCC(F)(F)C(F)(F)C(F)(F)C(F)(F)C(F)(F)F`, the result was inactive.

Turning to `O=C(O)c1cccc(C(=O)O)n1`, the molecule was called inactive.

In the case of `FC(F)(F)C1(F)C(F)(F)C(F)(F)C(F)(F)C(F)(C(F)(F)F)C1(F)F` (stereo not given), the call was inactive.

With `CCOC=C(C(=O)OCC)C(=O)OCC`, the result was inactive.

For `Cc1[nH]nc2c1N=C(c1ccccc1Cl)c1cc([N+](=O)[O-])ccc1N2`, the call was inactive.

With `CC1CCC(C(=O)O)CC1` (stereo not given), the outcome was inactive.

For `O=C(O)C(F)(F)OC(F)(F)C(F)(F)OC(F)(F)C(F)(F)OC(F)(F)C(F)(F)C(F)(F)C(F)(F)F`, the molecule was classed as inactive.

In the case of `C[C@]12CC[C@@H]3c4ccc(O)cc4CC[C@H]3[C@@H]1C[C@@H](O)[C@@H]2O`, the molecule was called inactive.

Turning to `CC(C)C=O`, the result was inactive.

Regarding `c1ccc2c(c1)CCC2`, the result was inactive.

`Nc1ccn([C@@H]2O[C@H](CO)[C@@H](O)C2O)c(=O)n1` (stereo not given in full): the call was inactive.

With `Oc1cc2ccccc2cc1O`, the outcome was inactive.

Turning to `COC1=CC(=O)C[C@@H](C)[C@]12Oc1c(Cl)c(OC)cc(OC)c1C2=O`, the outcome was inactive.

Turning to `O=C(O)C(=O)O`, the outcome was inactive.

With `Cc1ccc(N=Nc2c(O)ccc3ccccc23)c(C)c1`, the molecule was classed as inactive.

As to `NC(=NCCCCCCN=C(N)/N=C(\N)Nc1ccc(Cl)cc1)/N=C(\N)Nc1ccc(Cl)cc1`, the molecule was called inactive and the AC50 was 25.3 µM (active).

Regarding `Nc1cc(Cl)c(-c2cc(Cl)c(N)cc2Cl)cc1Cl`, the outcome was inactive.

As to `C=C(c1ccc(C(=O)O)cc1)c1cc2c(cc1C)C(C)(C)CCC2(C)C`, the molecule was classed as inactive.

As to `CCCCCCCCCCCCCCC`, the result was inactive.

Consider `CC(C)(C)C1CCCCC1O` (stereo not given), for which the molecule was called inactive.

Consider `CCCCCCCCCCCCCC[n+]1ccccc1`, for which the result was inactive.

For the molecule `FC(F)(F)C(F)(F)C(F)(F)Br`, the molecule was classed as inactive.

Turning to `O=S(=O)(O)c1ccc2cc(O)ccc2c1`, the call was inactive.

For the molecule `C[C@]12CC[C@@H]3c4ccc(O)cc4CC[C@H]3[C@@H]1CC[C@@H]2OC(=O)CCC1CCCC1`, the outcome was inactive.

`CCC1CO1` (stereo not given): the result was inactive.

`CCCCCCCCCCCCCCCCCC[N+](C)(C)Cc1ccccc1`: the outcome was inactive.

With `FC(F)(F)N1C(F)(F)C(F)(F)OC(F)(F)C1(F)F`, the call was inactive.

With `CC(=O)Nc1ccc(S(N)(=O)=O)cc1`, the outcome was inactive.

As to `Clc1ccc(Nc2nnc(Cc3ccncc3)c3ccccc23)cc1`, the outcome was inactive.

On to `O=C1OC(=O)C(F)(F)C1(F)F`, for which the call was inactive.

For the molecule `C=CC(=O)OCC(CO)(COCC(COC(=O)C=C)(COC(=O)C=C)COC(=O)C=C)COC(=O)C=C`, the outcome was inactive.

With `CC=O`, the outcome was inactive.

For the molecule `CCO[Si](CCC1CCC2OC2C1)(OCC)OCC` (stereo not given), the molecule was called inactive.

Regarding `CCC(C)c1nccnc1OC` (stereo not given), the molecule was called inactive.

In the case of `O=C1C=CC(=O)N1c1cccc(N2C(=O)C=CC2=O)c1`, the result was inactive.

For `Cc1cc(C(C)(C)C)c(O)c(C(C)(C)C)c1`, the AC50 is 100 µM (active).

`C=CC(=O)OCCC(F)(F)C(F)(F)C(F)(F)C(F)(F)C(F)(F)C(F)(F)F`: the molecule was called inactive.

For `Brc1cc(Br)c(Oc2c(Br)cc(Br)c(Br)c2Br)cc1Br`, the molecule was classed as inactive.
